From PubChem
CBX7 AlphaScr: CBX7 chromodomain binding inhibitors, primary screen, biochemical, AlphaScreen. AID 1224903, 2016. Chromobox protein homolog 7 (Homo sapiens), O95931. 66,000 tested, 1.1% active. normalised signal (fraction of DMSO) (concentration not given with the values). AlphaScreen His6-CBX7 / biotin-H3K27me3 peptide binding; hits give low values; in the data active means normalised signal below about 0.5
Target sequence (O95931 whole entry, looked up): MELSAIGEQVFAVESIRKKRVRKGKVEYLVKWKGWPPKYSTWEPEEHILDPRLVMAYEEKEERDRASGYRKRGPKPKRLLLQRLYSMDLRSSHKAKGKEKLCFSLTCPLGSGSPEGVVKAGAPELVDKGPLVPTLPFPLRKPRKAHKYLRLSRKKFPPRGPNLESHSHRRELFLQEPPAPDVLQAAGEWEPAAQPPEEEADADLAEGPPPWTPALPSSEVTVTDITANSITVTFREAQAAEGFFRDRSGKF
* marks the source's active call; other numbers are inactive results; ! = repeats disagree. Shown is part of a subset that was picked to be rich in hits.

SMILES	CBX7 AlphaScr
COc1ccc(Nc2nc(N3CCCC3)c3ccccc3n2)cc1	0.49*
CC(C)(C)c1ccc2c(c1)N(CC(=O)NCc1cccs1)C(=O)CO2	0.19*
Clc1ccc(-c2nc(-c3ccccc3)c(-c3ccccc3)[nH]2)cc1Cl	0.92
Clc1ccccc1OCc1nc(-c2cccs2)no1	1.3
Cc1cc(C)cc(NC(=O)CSc2nccn2-c2ccccc2)c1	0.6
COc1ccc(OC)c2[nH]c(=O)c(CCNC(=O)c3ccc(Cl)cc3Cl)cc12	1
O=C(O)c1ccc(-c2nc(-c3ccc(-c4ccccc4)cc3)c(-c3ccc(-c4ccccc4)cc3)[nH]2)cc1	0.54
COc1ccc(CN2C(=O)c3cccnc3C2Nc2cc(Cl)ccc2OC)cc1 (stereo not given)	0.0053*
Cc1ccc(NC(=O)C2CCCN2S(=O)(=O)c2ccc3c(c2)CCC(=O)N3)c(C)c1 (stereo not given)	0.96
COc1cccc(CNc2ccc3c(c2)ncn3C(C)(C)C)c1OC	0.64
CCOC(=O)c1ccc(-n2nnnc2C(c2ccc(Cl)cc2Cl)N2CCOCC2)cc1 (stereo not given)	1
Cc1ccc(-c2noc(CN3CCOCC3)n2)cc1	1.3
COc1ccc(Cl)cc1S(=O)(=O)NCCc1c(C)[nH]c2ccc(C)cc12	0.48*
Cc1sc2nc(Cc3ccccc3)nc(Nc3cccc(C(F)(F)F)c3)c2c1C	1.1
COc1ccccc1N1CCN(c2nc(-c3cccs3)cc(C(F)(F)F)n2)CC1	1.1
Cc1ccc(OCCCCc2c(C)n[nH]c2C)c(C(C)(C)C)c1	0.42*
O=C1CC(N2CCN(Cc3ccc4c(c3)OCO4)CC2)C(=O)N1CC(c1ccccc1)c1ccccc1 (stereo not given)	1.3
Cc1cccc(OCc2nc(C#N)c(NCc3ccc4c(c3)OCO4)o2)c1	0.43*
O=C(Nc1ccc2oc(-c3ccccc3Cl)nc2c1)c1cncc(Br)c1	1
Cc1nc(C)c(-c2csc(Nc3cccc(C(=O)O)c3)n2)s1	1.1
CCN(c1cccc(C)c1)S(=O)(=O)c1ccc2c(c1)CCN2C(=O)CCC(=O)O	0.93
CCc1nnc(NC(=O)c2cc(OC)c(OC)c(OC)c2)s1	0.99
Clc1ccc2nc(-c3ccccn3)c(Nc3ccccc3)n2c1	0.59
COc1ccccc1-c1cc(C(=O)Nc2c(C)nn(Cc3ccc(C)cc3)c2C)no1	0.94
CCCCC(=O)Nc1ncc(Cc2cccc(Cl)c2Cl)s1	0.89
SMILES	CBX7 AlphaScr
CCC(=O)N1CCCc2cc(S(=O)(=O)N3CCN(c4cc(Cl)ccc4C)CC3)ccc21	0.92
CCN(CC)S(=O)(=O)c1ccc(C(=O)Nc2nnc(-c3ccccc3Cl)o2)cc1	1
CCNc1ccc(Br)cc1-c1nc2ccccc2n(CC)c1=O	0.27*
Cc1cc(C)c(-c2csc(NC(=O)c3cccc(Oc4ccccc4)c3)n2)c(C)c1	1.1
Cc1ccc(CNC(=O)CN2CCN(Cc3ccccc3Cl)C2=O)cc1	1
COC(=O)c1c[nH]n2c(NC3CCCCCC3)c(-c3ccc(Cl)cc3)nc12	0.57
Cn1c(C(=O)N2CCC3(CC2)OCCO3)cc2sc(Cl)cc21	0.98
Cc1c(NC(=O)c2cc3ccccc3o2)cccc1-c1nc2cc(Cl)ccc2o1	1
c1ccc(-c2csc(Nc3ccccn3)n2)cc1	0.97
Cc1nc2c(C(=O)NC3CCC(C)CC3)c[nH]n2c(=O)c1Cc1ccccc1F (stereo not given)	1.1
Brc1ccc(-c2cnc3ccccc3n2)cc1	1.1
COc1ccc(CN2C(=O)c3cccnc3C2Nc2ccc(OC)cc2)cc1 (stereo not given)	0.017*
CCC(C)NC(=O)C1CC(c2ccc(F)cc2)=NO1 (stereo not given)	1.1
COc1cccc(-c2nn(C)c3sc(C(=O)Nc4ccc(C)cc4Cl)cc23)c1	1.1
C=CCN(CC=C)S(=O)(=O)c1ccc(C(=O)Nc2nnc(C3CC3)o2)cc1	0.004*
O=S(=O)(NCC(Nc1ccccc1)c1ccccc1)c1ccc(Cl)cc1 (stereo not given)	0.98
N#Cc1c2c(c(Nc3ccc(C4CCCCC4)cc3)n3c1nc1ccccc13)CCC2	0.84
Cc1[nH]c2ccccc2c(=O)c1CN1CCC(C)CC1	1.1
Cc1nc(C)c(-c2csc(Nc3ccc(C(=O)O)cc3)n2)s1	0.88
CC(C)CCNC(=O)c1ccc2nc(-c3ccco3)c(-c3ccco3)nc2c1	0.66
COc1ccc(NC2c3ncccc3C(=O)N2Cc2ccc(F)cc2)cc1Cl (stereo not given)	0.62
CCc1cc(C(=O)Cc2ccc3ccccc3n2)c(O)cc1OC	0.34*
CCN(CCCNC(=O)c1cn(C)c(=O)c2c1c1ccccc1n2C)c1cccc(C)c1	0.96
O=C(Nc1ccc(Br)cc1)c1cc(-c2ccc(F)cc2)on1	1
Cc1ccc(-n2c3c(cc(C(=O)Nc4ccccc4)c2=O)C(=O)CCC3)cc1	1.2
SMILES	CBX7 AlphaScr
COc1ccc(-c2csc(Nc3cccc(O)c3)n2)cc1OC	0.87
Cc1ccc(-c2nc(-c3ccc(F)cc3)[nH]c2-c2ccccc2)cc1C	0.96
Cc1ccc(NC(=O)CSc2nc3ccccc3[nH]2)c(C)c1	1.1
Cc1ccc(C)c(CSc2nc3ccncc3n2CC(=O)Nc2ccc(Cl)cc2F)c1	1
CCc1nnc(NC(=O)c2ccc(S(=O)(=O)N3CCCCC3C)cc2)o1 (stereo not given)	0.78
CCN(CC)CCCNC(=O)c1sc2ncn(CC(=O)N3CCCCC3)c(=O)c2c1C	1
Cc1c(C(=O)NCc2ccccc2Cl)sc2ncnc(N3CCOCC3)c12	1
Cc1ccc(C2CC(=O)c3cnc(N)nc3C2)cc1 (stereo not given)	1.1
CCOC(=O)c1cnc2ccc(OCC)cc2c1N1CCN(c2ccccc2F)CC1	0.17*
O=C(Cn1ccc2ccccc2c1=O)NCc1ccc(F)cc1	1.2
Cc1nc2c(C(=O)NCCC3=CCCCC3)c[nH]n2c(=O)c1Cc1ccccc1Cl	0.77
CCOc1ccc(C(=O)Nc2cc(-c3nc4ncccc4o3)ccc2Cl)cc1	1
CCOC(=O)c1cnc2c(OC)cccc2c1N1CCN(c2ccccc2)CC1	0.56
Cc1ccnc(NS(=O)(=O)c2ccc(NC(=O)c3ccccc3Br)cc2)n1	1
O=S(=O)(c1ccccc1)c1nc(-c2cccc(Cl)c2)oc1N1CCCCC1	0.6
Cc1nnc(NC(=O)c2ccc(S(=O)(=O)N3CC(C)CC(C)C3)cc2)o1 (stereo not given)	0.39*
Cc1ccc(OCc2nc(C#N)c(N3CCC(C(N)=O)CC3)o2)cc1	0.88
CCCCc1ccc(NC(=O)Cn2cnc3c(nnn3Cc3ccc(C)cc3)c2=O)cc1	0.89
COc1ccc(CNCCC(c2ccccc2)c2ccc3c(c2)OCO3)cc1 (stereo not given)	0.9
Cc1cccn2c(Nc3ccc4c(c3)OCCO4)c(-c3ccc(Cl)cc3)nc12	0.48*
Cc1cccc(Nc2nc(-c3ccncc3)cs2)c1	0.72
Cc1ccc2nc(-c3ccccn3)c(NC3CCCC3)n2c1	0.12*
CC(C)(C)c1ccc(-c2csc(NC(=O)c3ccc(S(=O)(=O)N4CCCCC4)cc3)n2)cc1	1
COc1ccc(C2C(Oc3ccc(Cl)cc3)C(=O)N2c2cc(C)ccc2C)cc1OC (stereo not given)	0.95
COc1cc(-c2nc(-c3ccccc3)c(-c3cccs3)[nH]2)cc(OC)c1O	0.48*
SMILES	CBX7 AlphaScr
Cc1cc(-c2ccccc2)nc2cc(C(=O)N3CCCC3)nn12	1
COc1ccc(NC(=O)[C@H](Cc2ccccc2)N2Cc3ccccc3C2=O)cc1OC	0.42*
COC(=O)Cn1cc(S(=O)(=O)N2CCN(c3ccccc3F)CC2)c2ccccc2c1=O	0.92
Cc1nc2c(C(=O)NCCCN3CCCC(C)C3)cnn2c(C)c1Cc1ccccc1 (stereo not given)	0.99
Cc1ccc(S(=O)(=O)Nc2nc3ccccc3nc2N2CCN(C)CC2)cc1	1
Cc1ccc(C2NC(C(=O)O)Cc3c2[nH]c2ccccc32)cc1 (stereo not given)	1
